Assay results as given in PubChem BioAssay (NCATS).
“And” between values parts separate entries of the source, which are not always exact repeats. Equal values may be shown once. Records with an inconclusive call do not appear. The source made the active and inactive calls. Unless noted, the call rests on the fitted dose curve; in most records, active means well fitted curve in the direction sought with a large enough effect; inconclusive means small, poorly fitted or top-dose-only effect, or another doubt; inactive means no such curve, though single readings can be large; an effect the other way counts as inactive or inconclusive.

Experiments:
[1] = qHTS assay for small molecule disruptors of the mitochondrial membrane potential - 1 hr assay (AID 651754; calls by dose curve; further: on the % scale 0 is the no-effect control and ±100 the full control effect; nearly all actives have a fitted effect of over 35% in size)
Method in brief: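 HepG2, 2,000 cells/well, overnight attachment; cpd or DMSO 1 hr, 37C/5% CO2; Mito-MPS dye 30 min, 37C; fluorescence monomer (490/535) and aggregate (540/590).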

[2] = qHTS assay for small molecule disruptors of the mitochondrial membrane potential - 5 hr assay (AID 651755; calls by dose curve; further: on the % scale 0 is the no-effect control and ±100 the full control effect; nearly all actives have a fitted effect of over 40% in size)
Method in brief: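 HepG2 cells, attached overnight at 37C, were exposed to compound or DMSO for 5 hr at 37C, 5% CO2. Mito-MPS dye was then added for 30 min, and fluorescence read at 490/535 nm (monomers) and 540/590 nm (aggregates).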

[3] = molecular target: Tumor necrosis factor (Homo sapiens) (UniProt P01375); assay: qHTS assay to identify small molecules that stimulate Tumor Necrosis Factor-alpha (TNF-alpha) secretion (AID 651757; active means well fitted curve in the direction sought with a large enough effect in the signal ratio; the % refers to the signal ratio; further: 0% is about no effect)
Tumor necrosis factor (Homo sapiens), sequence (P01375 whole entry, looked up): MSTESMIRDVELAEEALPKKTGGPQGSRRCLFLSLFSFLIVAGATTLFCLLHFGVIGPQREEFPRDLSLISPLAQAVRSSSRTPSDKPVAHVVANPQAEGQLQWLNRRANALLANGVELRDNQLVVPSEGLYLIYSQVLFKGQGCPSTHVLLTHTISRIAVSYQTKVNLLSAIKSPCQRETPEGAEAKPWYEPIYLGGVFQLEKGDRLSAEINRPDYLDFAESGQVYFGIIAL
Method in brief: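 Read-out is HTRF, a TR-FRET sandwich of cryptate- and XL665-labeled anti-TNF-alpha antibodies detecting cytokine secreted by THP-1 cells. Cells had been incubated with test compounds at 37 C for 17 hrs beforehand.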

[4] = qHTS assay for environmental chemicals that activate the Aryl hydrocarbon Receptor (AhR) signaling pathway (AID 651777); settings: 1A2-DRE human hepatoma cells, luciferase, 24 h; activation: active compounds read high; further: % of control where 0% means no effect; nearly all actives have a fitted effect of over 15% in size
Method in brief: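 Reporter gene assay: hepatoma cells with DRE/CYP1A2-luciferase, 24 hr compound incubation at 37 C, 5% CO2, luminescence after One-Glo (30 min, RT).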

[5] = molecular target: Peroxisome proliferator-activated receptor alpha (Homo sapiens) (UniProt Q07869); assay: qHTS assay for small molecule agonists of the peroxisome proliferator-activated receptor alpha (PPARalpha) signaling pathway (AID 651778); settings: PathHunter PPARalpha complementation, chemiluminescence, 6 h; active compounds read high; further: % of control where 0% means no effect
Peroxisome proliferator-activated receptor alpha (Homo sapiens), sequence (Q07869 whole entry, looked up): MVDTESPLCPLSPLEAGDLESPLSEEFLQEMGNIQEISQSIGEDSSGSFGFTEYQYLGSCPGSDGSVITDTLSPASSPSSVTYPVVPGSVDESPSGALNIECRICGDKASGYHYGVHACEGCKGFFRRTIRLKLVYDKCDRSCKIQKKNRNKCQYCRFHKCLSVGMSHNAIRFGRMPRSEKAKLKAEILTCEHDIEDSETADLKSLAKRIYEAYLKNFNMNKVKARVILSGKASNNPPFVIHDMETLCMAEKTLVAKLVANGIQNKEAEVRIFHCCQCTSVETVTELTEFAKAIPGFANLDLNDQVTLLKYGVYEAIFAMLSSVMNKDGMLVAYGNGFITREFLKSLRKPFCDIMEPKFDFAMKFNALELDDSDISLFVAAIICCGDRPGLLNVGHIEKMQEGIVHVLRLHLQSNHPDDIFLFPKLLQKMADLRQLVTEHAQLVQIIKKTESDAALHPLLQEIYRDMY
Method in brief: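 Cells plated at 2,000/well and held overnight at 37 C, 5% CO2, then compound added by pin tool for 6 hr; after PathHunter detection reagent and 60 min at room temperature, chemiluminescence from enzyme complementation was read.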

[6] = qHTS assay for small molecule agonists of the antioxidant response element (ARE) signaling pathway measured by Nrf2-dependant transcriptional activity (AID 720636; active means well fitted curve in the direction sought with a large enough effect in the repeat runs; an effect the other way counts as inactive or inconclusive;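 further: HepG2 cells with an ARE-driven luciferase reporter; % of control where 0% means no effect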)
Method in brief: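 Nrf2-dependent transcription is measured in ARE-luc HepG2 cells: compound is applied for 16 hr at 37 C after a 6 hr attachment period, and luciferase activity is quantified by luminescence using ONE-Glo.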

[7] = qHTS assay for small molecule agonists of the antioxidant response element (ARE) signaling pathway measured by Nrf2-dependant transcriptional activity - cell viability counter screen (AID 720653; active means well fitted curve in the direction sought with a large enough effect in the repeat runs; an effect the other way counts as inactive or inconclusive; further: on the % scale 0 is the no-effect control and ±100 the full control effect); settings: ARE-bla HepG2 viability, CellTiter-Glo ATP luminescence, 16 h; active compounds read low
Method in brief: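 ARE-bla HepG2 cells (2,000/well) rested 5 hrs at 37C/5% CO2, then exposed to compounds in DMSO for 16 hrs. Viability was read in the same wells as intracellular ATP by luminescence, 30 min at room temperature after reagent addition.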

[8] = qHTS assay for cell viability of HEK293 cells (AID 743288); settings: ATP luminescence (CellTiter-Glo), 18 h, active compounds read low; further: on the % scale 0 is the no-effect control and ±100 the full control effect; nearly all actives have a fitted effect of over 50% in size
Method in brief: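 Environmental chemicals tested in qHTS format against parental HEK293 cells; 18 h treatment, 37 C; read-out ATP luminescence (CellTiter-Glo), 30 min RT development.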

[9] = qHTS assay for cell viability of the p53RE-bla HCT-116 cell line (AID 743292); further: on the % scale 0 is the no-effect control and ±100 the full control effect; nearly all actives have a fitted effect of over 55% in size
Method in brief: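 ATP-based luminescence, 16 h compound exposure at 37 C, p53RE-bla HCT-116 cells at 4,000/well.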

[10] = molecular target: Nuclear receptor subfamily 1 group I member 2 (Rattus norvegicus) (UniProt Q9R1A7); assay: qHTS assay for small molecule activators of the rat pregnane X receptor (rPXR) signaling pathway (AID 651751; call rule not given here; further: 0% is about no effect); settings: rPXR reporter cells, luciferase (One-Glo), 24 h
Nuclear receptor subfamily 1 group I member 2 (Rattus norvegicus), sequence (Q9R1A7 whole entry, looked up): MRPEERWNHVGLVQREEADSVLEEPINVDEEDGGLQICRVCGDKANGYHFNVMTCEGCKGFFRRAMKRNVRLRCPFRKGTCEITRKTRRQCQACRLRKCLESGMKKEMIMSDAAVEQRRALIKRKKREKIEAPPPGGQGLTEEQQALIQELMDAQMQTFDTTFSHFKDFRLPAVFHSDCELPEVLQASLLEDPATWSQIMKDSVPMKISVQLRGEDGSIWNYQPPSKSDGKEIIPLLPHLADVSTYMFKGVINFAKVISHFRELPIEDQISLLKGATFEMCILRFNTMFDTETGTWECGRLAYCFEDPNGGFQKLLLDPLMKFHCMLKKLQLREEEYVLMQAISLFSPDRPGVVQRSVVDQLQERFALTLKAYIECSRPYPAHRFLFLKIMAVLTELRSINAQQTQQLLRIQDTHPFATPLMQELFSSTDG

[11] = qHTS assay for small molecule activators of the human pregnane X receptor (PXR) signaling pathway (AID 720659; call rule not given here; further: 0% is about no effect)
[12] = molecular target: Nuclear receptor ROR-gamma (Homo sapiens) (UniProt P51449); assay: qHTS assay for small molecule antagonists of the retinoid-related orphan receptor gamma (ROR-gamma) signaling pathway (AID 651802);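 further: luciferase reporter luminescence driven by ROR response element; series mostly up to about 92 µM; on the % scale 0 is the no-effect control and ±100 the full control effect; nearly all actives have a fitted effect of over 60% in size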
Nuclear receptor ROR-gamma (Homo sapiens), sequence (P51449 whole entry, looked up): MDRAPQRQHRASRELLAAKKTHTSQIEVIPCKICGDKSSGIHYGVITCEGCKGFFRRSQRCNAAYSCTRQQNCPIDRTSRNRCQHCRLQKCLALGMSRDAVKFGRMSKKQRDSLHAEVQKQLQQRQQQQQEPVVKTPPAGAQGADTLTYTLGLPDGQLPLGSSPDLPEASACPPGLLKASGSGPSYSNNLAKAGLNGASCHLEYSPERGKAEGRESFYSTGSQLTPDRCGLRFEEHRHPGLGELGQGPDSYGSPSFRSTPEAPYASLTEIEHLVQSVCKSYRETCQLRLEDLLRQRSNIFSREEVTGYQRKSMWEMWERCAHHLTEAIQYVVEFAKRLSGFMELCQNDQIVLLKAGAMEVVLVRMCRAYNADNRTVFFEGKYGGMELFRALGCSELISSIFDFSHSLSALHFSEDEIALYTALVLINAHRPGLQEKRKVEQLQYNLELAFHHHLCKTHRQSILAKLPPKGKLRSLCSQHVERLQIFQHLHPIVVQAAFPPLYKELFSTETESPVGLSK
Method in brief: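 CHO, TET-inducible ROR + RORE-LUC reporter, 1536-well qHTS. Compound pinned, doxycycline added, 16hr 37C/5% CO2. ONE-Glo, 30 min RT, luminescence; signal drop scored as antagonism.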

[13] = qHTS assay for small molecule antagonists of the retinoid-related orphan receptor gamma (ROR-gamma) signaling pathway - cell viability counter screen (AID 720652; active means well fitted curve in the direction sought with a large enough effect in the repeat runs; an effect the other way counts as inactive or inconclusive;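 further: series mostly up to about 92 µM; compound exposure lasted 16 hr before ATP read; on the % scale 0 is the no-effect control and ±100 the full control effect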)
Method in brief: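 Luminescence from CellTiter-Glo after 30 min at room temperature reported cellular ATP as the cytotoxicity measure. Cells were the CHO reporter line with doxycycline-induced ROR-gamma expression, exposed to compound for 16 hr at 37 C.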

[14] = qHTS assay to identify small molecules that stimulate interleukin-8 (IL-8) secretion (AID 651758; active means well fitted activation curve with a large enough effect in the signal ratio; the % refers to the signal ratio; further: 0% is about no effect)
Method in brief: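 THP-1, 2000 cells/well; cpd 16 h, 37 C; add cryptate + XL665 anti-IL-8 Abs; RT 1-3 h; TR-FRET read.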

CC(=O)c1cccc([N+](=O)[O-])c1
inactive: Potency [1] | Potency [2] | Potency [3] | activation [4] 1.48% | max response [5] 0.67% | outcome [6] | max response [7] 17.8% | max response [8] -8.78% | Potency [9] | max response [10] -2.86% | outcome [11]

C/C=C1\CC2C=CC1C2 (stereo not given)
inactive: Potency [1] | Potency [2] | activation [4] -0.171% | max response [5] -5.32% | Potency [12] | outcome [6] | Potency [13] | max response [7] -2.33% | max response [8] 9.62% | Potency [9] | max response [10] 0.0305% | outcome [11]

CCc1ccccc1O
inactive: Potency [1] | Potency [2] | activation [4] -0.147% | max response [5] -2.08% | Potency [12] | outcome [6] | Potency [13] | max response [7] 4.85% | max response [8] -0.782% | Potency [9] | max response [10] -3.4% | outcome [11]

NC(N)=S
inactive: Potency [1] | Potency [2] | Potency [3] | activation [4] 0.321% | max response [5] -4.91% | outcome [6] | Potency [13] | max response [7] -0.0983% | max response [8] -3.49% | Potency [9] | max response [10] -3.24% | outcome [11]

C=Cc1ccc(C=C)cc1
inactive: Potency [1] | Potency [2] | Potency [14] | activation [4] 7.35% | max response [5] -4.42% | Potency [12] | outcome [6] | Potency [13] | max response [7] -7.35% | max response [8] -2.33% | Potency [9] | max response [10] -2.76% | outcome [11]

Cc1ccc2oc(=O)ccc2c1
inactive: Potency [1] | Potency [2] | Potency [3] | activation [4] 8.69% and -0.308% | max response [5] 7.89% and -0.114% | max response [7] -9.69% and -6.43% | max response [8] 2.42% and -2.56% | Potency [9] | max response [10] 9.5% and 1.03% | outcome [11]

O=C(O[C@@H](C(=O)O)[C@@H](OC(=O)c1ccccc1)C(=O)O)c1ccccc1
inactive: Potency [1] | Potency [2] | Potency [3] | activation [4] -0.0103% | max response [5] 3.38% | outcome [6] | max response [7] -4.37% | max response [8] 9.93% | Potency [9] | max response [10] 4.96% | outcome [11]

C=CC(=O)OCCCC
inactive: Potency [1] | Potency [2] | activation [4] 0.108% | max response [5] 0.0985% | Potency [12] | outcome [6] | Potency [13] | max response [7] -3.72% | max response [8] -0.0822% | Potency [9] | max response [10] 6.31% | outcome [11]

Cc1ccc(C)cc1
inactive: Potency [1] | Potency [2] | Potency [14] | activation [4] 0.01% | max response [5] -4.74% | Potency [12] | outcome [6] | Potency [13] | max response [7] -7.71% | max response [8] -11.4% | Potency [9] | max response [10] 0.288% | outcome [11]

O=C1OC(=O)c2cc([N+](=O)[O-])ccc21
inactive: Potency [1] | Potency [2] | Potency [14] | activation [4] -0.234% | max response [5] -4.48% | Potency [12] | outcome [6] | Potency [13] | max response [7] -1.02% | max response [8] -5.72% | Potency [9] | max response [10] -0.914% | outcome [11]

COc1ccccc1[N+](=O)[O-]
inactive: Potency [1] | Potency [2] | activation [4] 0.316% and 0.0004% | max response [5] -1.42% and -1.21% | Potency [12] | outcome [6] | Potency [13] | max response [7] -18.6% and -4.26% | max response [8] -1.85% and -1.91% | Potency [9] | max response [10] 1.11% and 2.57% | outcome [11]

C=C(C)C(=O)OCCCCCC
inactive: Potency [1] | Potency [2] | Potency [3] | max response [5] -8.01% | Potency [12] | outcome [6] | Potency [13] | max response [7] -4.89% | max response [8] 6.76% | Potency [9] | max response [10] -0.698% | outcome [11]

CCOc1ccc(NC(C)=O)cc1N
inactive: Potency [1] | Potency [2] | Potency [14] | max response [5] -2.02% | Potency [12] | outcome [6] | Potency [13] | max response [7] -8.42% | max response [8] -2.43% | Potency [9] | max response [10] 9.33% | outcome [11]
